Source: PubChem
Only some compounds are listed: those with a hit (about 3.8% of all), similar ones and a draw of the others.
MPTP inh: inhibitors of mitochondrial permeability transition pore | isolated mouse mitochondria, Ca2+ swelling absorbance, 30 min | inhibition, % at 10 µM | AID 602449 | 360,000 compounds, 1.4% hits;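 active = inhibition of 50% or more, scaled per plate between neutral and stimulator controls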;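 also: 0% = DMSO wells given calcium and 100% = 1 mM EGTA wells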
aDG glyco up: alpha-DG glycosylation activation; 360,000 compounds, 0.22% hits; Pro5-aDG cells, alpha-DG glycosylation AlphaScreen (IIH6); 0% Pro5, 100% B10-LARGE cell signal; activation, % at 10 µM;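 active = activation of at least 8% versus controls, or a plate z-score of at least 8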;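 also: Pro5 are CHO cells carrying HIG-tagged alpha-DG that lacks glycosylation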
FAS TE block: blocks the thioesterase domain of human fatty acid synthase; P49327; recombinant FAS-TE, OMFH fluorogenic substrate, fluorescence endpoint; inhibition, % at 15 µM; 360,000 compounds, 0.67% hits; AID 602261;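 active = compounds whose normalised, plate-corrected inhibition of enzyme fluorescence in the single-dose primary screen is 50% or more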;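 also: 0% = DMSO with enzyme and 100% = substrate without enzyme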
Target sequence (P49327 whole entry, looked up, the tested form may be a part): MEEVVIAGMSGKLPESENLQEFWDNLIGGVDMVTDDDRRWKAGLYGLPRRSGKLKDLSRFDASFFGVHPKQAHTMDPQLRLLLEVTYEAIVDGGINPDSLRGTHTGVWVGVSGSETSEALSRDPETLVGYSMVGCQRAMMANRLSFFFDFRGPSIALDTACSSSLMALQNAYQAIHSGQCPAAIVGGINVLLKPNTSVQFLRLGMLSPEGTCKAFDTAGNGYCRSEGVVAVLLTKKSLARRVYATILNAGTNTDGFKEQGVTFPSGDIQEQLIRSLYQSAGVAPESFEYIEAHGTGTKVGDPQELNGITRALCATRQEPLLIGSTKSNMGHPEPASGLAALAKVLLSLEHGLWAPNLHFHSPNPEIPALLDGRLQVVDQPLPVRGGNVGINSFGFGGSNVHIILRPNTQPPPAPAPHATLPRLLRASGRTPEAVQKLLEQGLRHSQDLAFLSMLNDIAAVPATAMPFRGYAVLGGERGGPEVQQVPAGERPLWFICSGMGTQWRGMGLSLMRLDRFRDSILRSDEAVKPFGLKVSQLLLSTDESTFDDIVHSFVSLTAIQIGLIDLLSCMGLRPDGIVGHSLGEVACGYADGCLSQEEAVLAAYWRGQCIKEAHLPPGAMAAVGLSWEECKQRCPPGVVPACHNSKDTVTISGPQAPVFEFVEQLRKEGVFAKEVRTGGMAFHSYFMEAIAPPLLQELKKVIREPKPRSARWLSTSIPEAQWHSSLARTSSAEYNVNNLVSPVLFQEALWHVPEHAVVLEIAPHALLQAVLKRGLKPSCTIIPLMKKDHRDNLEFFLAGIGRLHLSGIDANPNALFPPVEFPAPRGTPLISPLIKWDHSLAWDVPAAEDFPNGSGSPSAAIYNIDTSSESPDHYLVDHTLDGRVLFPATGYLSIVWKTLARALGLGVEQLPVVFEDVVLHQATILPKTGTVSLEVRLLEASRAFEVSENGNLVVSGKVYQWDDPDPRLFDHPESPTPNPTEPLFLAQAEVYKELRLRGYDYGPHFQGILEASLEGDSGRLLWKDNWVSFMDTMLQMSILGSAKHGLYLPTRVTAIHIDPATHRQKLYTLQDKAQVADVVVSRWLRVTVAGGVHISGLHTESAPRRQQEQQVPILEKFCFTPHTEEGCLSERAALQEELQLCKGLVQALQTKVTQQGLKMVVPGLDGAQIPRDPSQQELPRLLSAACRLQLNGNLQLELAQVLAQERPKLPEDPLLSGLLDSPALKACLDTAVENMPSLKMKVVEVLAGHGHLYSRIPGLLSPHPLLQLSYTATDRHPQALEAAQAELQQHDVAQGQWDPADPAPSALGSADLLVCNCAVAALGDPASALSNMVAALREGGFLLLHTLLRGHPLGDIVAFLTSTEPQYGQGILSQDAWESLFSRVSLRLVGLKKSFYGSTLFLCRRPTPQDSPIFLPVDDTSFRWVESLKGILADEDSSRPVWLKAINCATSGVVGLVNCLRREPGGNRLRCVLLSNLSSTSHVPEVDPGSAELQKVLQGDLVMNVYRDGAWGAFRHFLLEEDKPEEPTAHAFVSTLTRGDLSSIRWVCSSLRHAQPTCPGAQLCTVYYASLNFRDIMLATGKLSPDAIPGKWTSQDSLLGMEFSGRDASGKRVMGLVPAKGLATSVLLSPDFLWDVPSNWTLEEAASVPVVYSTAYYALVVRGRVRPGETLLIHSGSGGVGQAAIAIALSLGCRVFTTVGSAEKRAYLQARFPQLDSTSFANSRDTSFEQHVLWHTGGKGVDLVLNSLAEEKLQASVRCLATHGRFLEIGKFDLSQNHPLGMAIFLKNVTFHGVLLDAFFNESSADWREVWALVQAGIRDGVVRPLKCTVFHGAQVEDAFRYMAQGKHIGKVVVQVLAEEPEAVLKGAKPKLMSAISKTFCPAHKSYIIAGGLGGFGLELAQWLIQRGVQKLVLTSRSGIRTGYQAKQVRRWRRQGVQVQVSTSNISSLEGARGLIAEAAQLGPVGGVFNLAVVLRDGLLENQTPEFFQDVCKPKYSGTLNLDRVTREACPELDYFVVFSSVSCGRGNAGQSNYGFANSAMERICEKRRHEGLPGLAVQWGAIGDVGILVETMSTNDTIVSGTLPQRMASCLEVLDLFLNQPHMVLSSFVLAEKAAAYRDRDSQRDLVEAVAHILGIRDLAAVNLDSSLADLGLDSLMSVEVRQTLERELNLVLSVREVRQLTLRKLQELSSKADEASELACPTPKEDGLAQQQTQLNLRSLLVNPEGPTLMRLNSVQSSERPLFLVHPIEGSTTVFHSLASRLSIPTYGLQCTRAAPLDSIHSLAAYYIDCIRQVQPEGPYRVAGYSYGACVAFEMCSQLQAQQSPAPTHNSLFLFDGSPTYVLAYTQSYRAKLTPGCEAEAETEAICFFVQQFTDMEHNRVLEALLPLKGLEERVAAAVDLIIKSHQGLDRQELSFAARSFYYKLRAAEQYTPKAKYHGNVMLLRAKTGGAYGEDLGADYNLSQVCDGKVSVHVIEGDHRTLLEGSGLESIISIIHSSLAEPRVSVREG
SUMO Mot1 rescue: blocks SUMOylation pathway, rescuing yeast Mot1-301 growth | S. cerevisiae Mot1-301 growth rescue, ATP luminescence, 38.5C; percent above DMSO median, 100 means doubled | growth rescue, % at 18.8 µM | 320,000 compounds, 1% hits | AID 2716;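 active = every valid replicate shows activation above 250% relative to neutral control wells; inactive = the rest, any valid replicate at or below 250%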;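 also: OY570 slx delta 5 strain wells were the positive control but not used for scaling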
H9c2 protect: protects H9c2 cardiomyocytes from peroxide injury | H2O2 injury protection, ATPLite, 2 h | protection from H2O2 cell death, % at 20 µM | 360,000 compounds, 0.63% hits | AID 588492;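 active = compounds giving at least 50% protection of heart cells from peroxide-induced death in the single-dose screen, raw or plate-pattern-corrected value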;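 also: 0% = DMSO wells with peroxide and 100% = DMSO wells without peroxide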
CR mimetic SO: yeast age-related superoxide inhibition as caloric restriction mimetic. superoxide response (% of plate mean), % at 10 µM. S. cerevisiae aged cells, superoxide DHE fluorescence; stronger effect = lower value. 330,000 compounds, 0.18% hits;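 active = superoxide response under a set limit, about three screen SD below normal, cut at about 65% in these data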;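 also: yeast aged for seven days with compound at 30 °C before DHE staining; 100% = average MFI of all compound-treated wells on the plate with controls excluded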
Mot1 SUMO dose: inhibits SUMO pathway, affecting Mot1-301 yeast growth | shares compounds with SUMO Mot1 rescue | S. cerevisiae Mot1-301 galactose growth, ATP luminescence, 24 h; -100 = growth of slx-deleted rescue strain | growth activity, percent, % at 42 µM | 2,300 tested, under 10 active | AID 493004;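 active = Signal drops as the depositor expects, and the fitted half-maximal dose is no more than ten times the top valid tested dose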;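 also: more negative values mean stronger growth rescue toward the control strain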
Active calls of the source: *.

What do the screens show for `COC(=O)C[C@@H]1CC[C@H](NC(=O)c2cnccn2)[C@@H](CO)O1`?
MPTP inh: 0; aDG glyco up: 0

What do the screens show for `CCCCN(C=O)c1c(CC)nc2c(OCc3ccc(C(F)(F)F)cc3)cccn12`?
MPTP inh: 0; aDG glyco up: 0; FAS TE block: 29; H9c2 protect: -20

Results for CCN(C(=O)COC(=O)c1cccc(-n2cnnn2)c1)C1CCCCC1 ?
MPTP inh: -4; aDG glyco up: 0; FAS TE block: 14; SUMO Mot1 rescue: -3; H9c2 protect: -4; CR mimetic SO: 106

Results for CCCc1cc(=O)n2nc(N3CCC(C(=O)NCc4ccc(C)o4)CC3)sc2n1 ?
MPTP inh: -1; aDG glyco up: 0; FAS TE block: -6; H9c2 protect: 0; CR mimetic SO: 95

How did COc1ccccc1CNC(=O)CCC(=O)Nc1nnc(C(C)C)s1 do in these assays?
MPTP inh: 2; aDG glyco up: 0; FAS TE block: -10; SUMO Mot1 rescue: 928*; H9c2 protect: 5; CR mimetic SO: 114; Mot1 SUMO dose: 0

How did COc1cc(CN2CCC(Oc3cc(C(=O)NC4CC4)ccc3OC)CC2)cc(OC)c1 do in these assays?
MPTP inh: -2; aDG glyco up: 0; FAS TE block: -6; SUMO Mot1 rescue: 393*; H9c2 protect: 9; CR mimetic SO: 77; Mot1 SUMO dose: 0

Results for O=C(NCCCn1ccnc1)c1ccc(Cl)cc1 ?
MPTP inh: -1; aDG glyco up: 0; FAS TE block: -2; SUMO Mot1 rescue: 574*; H9c2 protect: -3; CR mimetic SO: 83; Mot1 SUMO dose: 1

Results for O=C(N/N=C/c1cccs1)c1cncc(Br)c1 ?
MPTP inh: 1; aDG glyco up: 0; FAS TE block: -4; SUMO Mot1 rescue: 470*; H9c2 protect: 5; CR mimetic SO: 72; Mot1 SUMO dose: -1

How did CCOc1ccc(NC(=O)CN(C)C(=O)c2ccc(OCc3ccccc3)c(OC)c2)cc1OCC do in these assays?
MPTP inh: 0; aDG glyco up: 1; FAS TE block: 0; SUMO Mot1 rescue: 540*; H9c2 protect: -1; CR mimetic SO: 100; Mot1 SUMO dose: 1

What do the screens show for `Cc1ccc(N2CCN(C(=O)C(=O)c3cccc(Br)c3)CC2)cc1`?
MPTP inh: 0; aDG glyco up: 0

How did Cc1ccc(C(=O)N/C(=C/c2ccccc2)C(=O)NCC2CCCO2)cc1 (stereo not given) do in these assays?
MPTP inh: -1; aDG glyco up: 0; FAS TE block: 0; SUMO Mot1 rescue: 399*; H9c2 protect: 8; CR mimetic SO: 100; Mot1 SUMO dose: 0

How did CCN1CCCC1CN(Cc1cc2ccc(C)cc2[nH]c1=O)C(=S)Nc1ccc(OC)cc1OC (stereo not given) do in these assays?
MPTP inh: -8; aDG glyco up: 0; FAS TE block: -1; SUMO Mot1 rescue: 562*; H9c2 protect: 6; CR mimetic SO: 96; Mot1 SUMO dose: 0

What do the screens show for `CC(C)Oc1ccc(CNC(=S)Nc2ccccc2)cc1Cl`?
MPTP inh: 26; aDG glyco up: 0; FAS TE block: 17; SUMO Mot1 rescue: 17; H9c2 protect: -9; CR mimetic SO: 102

What do the screens show for `Cc1cccc(N2CN=c3s/c(=C\c4ccccn4)c(=O)n3C2)c1`?
MPTP inh: 1; aDG glyco up: 0; FAS TE block: 5; SUMO Mot1 rescue: 441*; H9c2 protect: -2; CR mimetic SO: 102; Mot1 SUMO dose: 0

What do the screens show for `O=C(CSc1nc(-c2ccccc2)cc(=O)[nH]1)Nc1ccc(Br)cc1`?
MPTP inh: 1; aDG glyco up: 0; FAS TE block: -6; SUMO Mot1 rescue: 423*; H9c2 protect: -2; CR mimetic SO: 91; Mot1 SUMO dose: -1
